According to PubChem BioAssay (NCI):
About 83,000 compounds went through this panel and 20% of them were active in at least one assay; those are over-represented in the sample as a whole.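 A percent growth of 40 corresponds to 60% growth inhibition; 0 means no net growth; -100 means all cells died. Active threshold: below 10.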 Activity calls are given as the source filed them.

How the values were obtained:
Test in all cases: NCI-60 one-dose screen, 48 h (100 = growth as untreated, 0 = no growth, -100 = all killed)
Conditions in all cases: 10 µM unless noted
SK-MEL-2 melanoma = system: SK-MEL-2 melanoma
EKVX NSCLC = system: EKVX NSCLC
SN12C renal = system: SN12C renal
UO-31 renal = system: UO-31 renal
TK-10 renal = system: TK-10 renal
ACHN renal = system: ACHN renal
CAKI-1 renal = system: CAKI-1 renal
A498 renal = system: A498 renal
CCRF-CEM leukemia = system: CCRF-CEM leukemia
MOLT-4 leukemia = system: MOLT-4 leukemia
SR leukemia = system: SR leukemia
RPMI-8226 leukemia = system: RPMI-8226 leukemia
OVCAR-8 ovarian = system: OVCAR-8 ovarian
OVCAR-5 ovarian = system: OVCAR-5 ovarian
OVCAR-4 ovarian = system: OVCAR-4 ovarian
SK-OV-3 ovarian = system: SK-OV-3 ovarian
IGROV1 ovarian = system: IGROV1 ovarian
OVCAR-3 ovarian = system: OVCAR-3 ovarian
HS 578T breast = system: HS 578T breast
NCI/ADR-RES ovarian = system: NCI/ADR-RES ovarian

Measured: growth

O=C1OCC2=C1C(c1cccc(F)c1)c1cc3c(cc1N2CCO)OCO3 (stereo not given)
active: A498 renal 3.08% | CCRF-CEM leukemia 7.3% | OVCAR-3 ovarian 2.41%
inactive: SK-MEL-2 melanoma 26% | EKVX NSCLC 46.1% | SN12C renal 48.3% | UO-31 renal 36.9% | TK-10 renal 52.3% | ACHN renal 34.5% | CAKI-1 renal 23.8% | MOLT-4 leukemia 25.6% | SR leukemia 16.7% | RPMI-8226 leukemia 17.5% | OVCAR-8 ovarian 34.5% | OVCAR-5 ovarian 63.6% | OVCAR-4 ovarian 57.3% | SK-OV-3 ovarian 19.5% | IGROV1 ovarian 40% | HS 578T breast 17.8% | NCI/ADR-RES ovarian 25.4%

CCOC(=O)c1c(C)nn(CC(O)c2ccccc2)c1NC(=O)Nc1cccc(F)c1 (stereo not given)
inactive: SK-MEL-2 melanoma 90.9% | EKVX NSCLC 91.2% | SN12C renal 84.1% | UO-31 renal 74.8% | TK-10 renal 110% | ACHN renal 89.7% | CAKI-1 renal 83.4% | A498 renal 70.9% | CCRF-CEM leukemia 89.3% | MOLT-4 leukemia 88.7% | SR leukemia 93% | RPMI-8226 leukemia 80.8% | OVCAR-8 ovarian 93.1% | OVCAR-5 ovarian 84.8% | OVCAR-4 ovarian 83.6% | SK-OV-3 ovarian 85.2% | IGROV1 ovarian 90% | OVCAR-3 ovarian 95.6% | HS 578T breast 71.4% | NCI/ADR-RES ovarian 90.9%

CCOC(=O)Cn1c(=O)c2c3ccccc3n(C)c2n2nnc(-c3ccccc3)c12
active: MOLT-4 leukemia -40.7% | SR leukemia -50.7%
inactive: SK-MEL-2 melanoma 97.1% | EKVX NSCLC 85.8% | SN12C renal 81.8% | UO-31 renal 81.2% | TK-10 renal 129% | ACHN renal 91.8% | CAKI-1 renal 81.2% | A498 renal 134% | CCRF-CEM leukemia 68.4% | RPMI-8226 leukemia 65% | OVCAR-8 ovarian 113% | OVCAR-5 ovarian 74.3% | OVCAR-4 ovarian 102% | SK-OV-3 ovarian 117% | IGROV1 ovarian 58.6% | OVCAR-3 ovarian 100% | HS 578T breast 82.1% | NCI/ADR-RES ovarian 85.7%

COc1ccc(/C=C/C(=O)c2cc3c(N)c(C(=O)Nc4ccccc4C)sc3nc2C)cc1
active: RPMI-8226 leukemia -7.33% | OVCAR-8 ovarian 6.22% | OVCAR-3 ovarian 1.23% | NCI/ADR-RES ovarian 7.7%
inactive: SK-MEL-2 melanoma 14.5% | EKVX NSCLC 43.3% | SN12C renal 26.4% | UO-31 renal 40.4% | TK-10 renal 32% | ACHN renal 38.7% | CAKI-1 renal 23.3% | A498 renal 16.7% | CCRF-CEM leukemia 16.4% | MOLT-4 leukemia 27.6% | SR leukemia 15.2% | OVCAR-5 ovarian 36.6% | OVCAR-4 ovarian 54% | SK-OV-3 ovarian 21.2% | IGROV1 ovarian 30.6% | HS 578T breast 10.4%

C=C(CN1CC=CCC1)[C@@H]1CC[C@]2(CO)CC[C@]3(C)[C@H](CC[C@@H]4[C@@]5(C)CC[C@H](O)C(C)(C)[C@@H]5CC[C@]43C)[C@@H]12
inactive: SK-MEL-2 melanoma 110% | EKVX NSCLC 104% | SN12C renal 98.1% | UO-31 renal 93.7% | TK-10 renal 123% | ACHN renal 114% | CAKI-1 renal 106% | A498 renal 112% | CCRF-CEM leukemia 91.3% | MOLT-4 leukemia 86.5% | SR leukemia 76.9% | RPMI-8226 leukemia 88% | OVCAR-8 ovarian 101% | OVCAR-5 ovarian 109% | OVCAR-4 ovarian 92.8% | SK-OV-3 ovarian 107% | IGROV1 ovarian 107% | OVCAR-3 ovarian 102% | HS 578T breast 95.3% | NCI/ADR-RES ovarian 90.1%

COc1cc(/C=C2\CN(S(=O)(=O)c3ccc(C)cc3)C/C(=C\c3cc(CN4CCCCC4)c(O)c(OC)c3)C2=O)cc(CN2CCCCC2)c1O
active: SK-MEL-2 melanoma -73.7% | EKVX NSCLC -81% | SN12C renal -76.5% | UO-31 renal -89.1% | TK-10 renal -93.4% | ACHN renal -98.9% | CAKI-1 renal -89% | CCRF-CEM leukemia -6.3% | MOLT-4 leukemia -23.7% | SR leukemia -14.6% | RPMI-8226 leukemia -39.3% | OVCAR-8 ovarian -66.4% | OVCAR-5 ovarian -86.5% | OVCAR-4 ovarian -72.7% | IGROV1 ovarian -67% | OVCAR-3 ovarian -89.4% | HS 578T breast -33.4% | NCI/ADR-RES ovarian -47.2%
inactive: A498 renal 90% | SK-OV-3 ovarian 115%

O=C1/C(=C/c2ccccc2[N+](=O)[O-])COc2ccc(O)cc21
active: SN12C renal -17.2% | UO-31 renal -68.7% | ACHN renal -13.5% | CAKI-1 renal -15.3% | CCRF-CEM leukemia 0.864% | MOLT-4 leukemia 4.74% | RPMI-8226 leukemia 3.29% | OVCAR-8 ovarian 6.3% | OVCAR-5 ovarian -19% | IGROV1 ovarian -0.209% | OVCAR-3 ovarian 7.73% | HS 578T breast 5.1% | NCI/ADR-RES ovarian 2.55%
inactive: SK-MEL-2 melanoma 57.1% | EKVX NSCLC 54.7% | TK-10 renal 27.4% | A498 renal 85.8% | SR leukemia 22.2% | OVCAR-4 ovarian 15.6% | SK-OV-3 ovarian 77.7%

N#Cc1c(-c2ccccc2)c(C#N)c2c(C#N)c(N)nn2c1N
inactive: EKVX NSCLC 47.3% | SN12C renal 51.7% | UO-31 renal 52.1% | TK-10 renal 67% | ACHN renal 60.9% | CAKI-1 renal 47% | CCRF-CEM leukemia 13.3% | MOLT-4 leukemia 11.7% | RPMI-8226 leukemia 21.2% | OVCAR-8 ovarian 61.1% | OVCAR-5 ovarian 78% | OVCAR-4 ovarian 57.7% | SK-OV-3 ovarian 62.2% | IGROV1 ovarian 31.9% | OVCAR-3 ovarian 15.5% | HS 578T breast 27.4% | NCI/ADR-RES ovarian 29.9%
active: SK-MEL-2 melanoma 9.95% | A498 renal -8.04% | SR leukemia 2.65%
